Compound activity deposited in PubChem by National Center for Advancing Translational Sciences (NCATS).
Cruzain inh Det = cruzain (T. cruzi) inhibition with detergent | Potency, µM, inactives show max response, negative = inhibition, actives largely listed as inhibitors | AID 1478 | purified cruzain, Z-FR-AMC fluorescence, 0.01% Triton | P25779 | 0.43% of 200,000 active;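 note: plate controls were neutral wells for no effect and buffer without enzyme for full effect; nearly all actives have a fitted effect of over 40% in size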
Target sequence (P25779 123-467 limits assumed): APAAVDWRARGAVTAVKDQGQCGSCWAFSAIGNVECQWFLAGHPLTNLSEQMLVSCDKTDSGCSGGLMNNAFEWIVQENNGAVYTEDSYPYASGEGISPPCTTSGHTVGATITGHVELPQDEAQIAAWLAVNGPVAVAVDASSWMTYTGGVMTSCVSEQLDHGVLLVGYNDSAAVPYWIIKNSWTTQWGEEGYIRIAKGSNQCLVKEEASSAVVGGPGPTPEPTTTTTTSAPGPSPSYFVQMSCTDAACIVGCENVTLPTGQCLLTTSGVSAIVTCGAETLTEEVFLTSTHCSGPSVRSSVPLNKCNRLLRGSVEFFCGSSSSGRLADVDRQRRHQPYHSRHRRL
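Sodium acetate buffer (100 mM, pH 5.5) containing 5 mM DTT and 0.01% Triton X-100 hosted 1.5 nM cruzain and test compound for 15 min at room temperature. Cleavage of 2 uM Z-FR-AMC was then tracked by fluorescence.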
Cruzain inh noDet = inhibitors of Trypanosoma cruzi cruzain without detergent; purified cruzain, Z-FR-AMC fluorescence, no detergent; AID 1476; P25779; 2.3% of 200,000 active; Potency, µM, inactives show max response, negative = inhibition, usual class: inhibitors;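 note: plate controls were enzyme without inhibitor for no effect and buffer without enzyme for full effect; nearly all actives have a fitted effect of over 40% in size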
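Purified cruzain at 1.5 nM, pre-incubated 15 min with compound at room temperature in 100 mM sodium acetate pH 5.5, 5 mM DTT, 0.00005% Triton X-100. Reaction started with 2 uM Z-FR-AMC; AMC fluorescence increase over 60 s gives rate.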
An asterisk follows results filed as active; ? = inconclusive. An excerpt weighted towards active compounds, which were near 2.5% of everything screened. Calls come from the whole dose curve; as a rule, active = well fitted curve in the direction sought with a large enough effect; inconclusive = small, poorly fitted or top-dose-only effect, or another doubt; inactive = no such curve, though single readings can be large; an effect the other way counts as inactive or inconclusive. Potency is the fitted concentration of half-maximal effect.

SMILES	Cruzain inh Det	Cruzain inh noDet
CCCCn1c(SCc2nc3ccccc3s2)nc2ccccc2c1=O	-5%	-3%
CC(C)(C)C(=O)CSc1nc2c(c(-c3cccs3)c1C#N)CCC2	-4%	25µM*
COc1cccc(CNc2ncnc3onc(-c4ccc(F)cc4)c23)c1	-1%	4%
COc1ccccc1NC(=O)c1ccc(NC(=O)COC(=O)CC(NC(=O)c2ccccc2Cl)c2ccccc2)cc1 (stereo not drawn)	-6%	20µM*
Cc1ccc(COC(=O)c2ccc(-c3nnn(Cc4ccc(C)cc4)n3)cc2)cc1	1%	-7%
Cc1ccnc(NC(=S)NC(=O)/C=C/c2ccc(Cl)cc2)c1	3%	4µM*
CCOC(=O)c1cccc(NC(=O)Cn2c(=O)c3cccn3c3ccccc32)c1	2%	-15%
CC(C)CC(=O)Nc1c(C(=O)N2CCN(c3ccccc3F)CC2)oc2ccccc12	-5%	?
CC1(c2ccc(Cl)cc2)CC(C)(C)N(C(=O)c2ccccc2)c2ccccc21 (stereo not drawn)	-3%	?
Cc1ccc(C)c(N2CCN(C(=O)c3cc(S(=O)(=O)N4CCCCC4)cn3C)CC2)c1	1%	-5%
O=C(NCc1ccccc1Cl)c1ccc(Cn2c(=O)c3cccn3c3cccnc32)cc1	4%	11%
Cc1ccc(C)c(CNC(=O)c2ccc3c(c2)nc2n3CCCCC2)c1	-4%	10%
CN(C)C(=O)c1ccc(-c2cncnc2N2CCNCC2)cc1	1%	17%
C/C(=N\Nc1ccc(S(=O)(=O)Nc2ccc(Cl)cc2)cc1[N+](=O)[O-])c1ccc(N2CCOCC2)cc1	-6%	10µM*
CCOc1ccc(Nc2nc3cc(Cl)c(Cl)cc3nc2-n2nc(C)cc2C)cc1	0%	4%
COc1ccc(S(=O)(=O)N2CCCCC2)cc1	-2%	5%
Cc1ccc(Cl)cc1Nc1nc(-c2sc(NC(=O)c3ccco3)nc2C)cs1	-3%	25µM*
Cc1ccc(C(=O)NNC(=O)CSc2nnc3c(n2)[nH]c2ccc(F)cc23)cc1	-14%	?
O=C(CCn1c(=O)c2cccn2c2cccnc21)Nc1ccccc1C(F)(F)F	1%	22%
Cc1ccc2c(c1)c(N=NC(N)=S)c(O)n2Cc1ccccc1	?	2.5µM*
COc1cccc(/C=C/c2nc(C#N)c(NC3CCCCC3)o2)c1	-5%	4%
NC(=S)N/N=C/c1ccc(-c2cc(Cl)cc(Cl)c2)o1	4.5µM*	10µM*
COc1cc(NC(=O)c2cccs2)c(C(=O)OCC(=O)NC(=O)NC(C)(C)C)cc1OC	-14%	?
CC1CCN(S(=O)(=O)c2ccc3c(c2)c(=O)c(C(=O)NC(C)c2ccccc2)cn3C)CC1 (stereo not drawn)	-7%	?
Cc1ccc(NC(=O)CCc2c(C)nc3nc(C)nn3c2C)c(Cl)c1	1%	8%
SMILES	Cruzain inh Det	Cruzain inh noDet
CCOC(=O)C1CCCN(C(=O)C2CCN(c3nnc(C)c4c(C)n(-c5ccccc5)nc34)CC2)C1 (stereo not drawn)	-6%	13%
Cc1cc(-c2ccc(N=Nc3ccc4c(S(=O)(=O)O)cc(S(=O)(=O)O)c(N)c4c3O)c(C)c2)ccc1N=Nc1ccc2c(S(=O)(=O)O)cc(S(=O)(=O)O)c(N)c2c1O	28µM*	?
Cc1ccc(N2CC(NC(=O)/C=C\c3ccc4c(c3)OCO4)CC2=O)cc1C (stereo not drawn)	-13%	-7%
O=c1oc2ccccc2cc1-c1csc(NN=C2CCCCC2)n1	-26%	20µM*
O=S(=O)(c1cccc(-c2nc3ccccc3s2)c1)N1CCCC1	-7%	6%
Cc1ccc(C)c(NC(=O)CSc2nnc([C@@H](N)Cc3c[nH]c4ccccc34)o2)c1	?	25µM*
O=C(N=Nc1c(O)[nH]c2ccccc12)c1cccc(S(=O)(=O)N2CCCCC2)c1	4%	-17%
COc1cccc(-c2nnc3n2N=C(c2cccc(Br)c2)CS3)c1	3%	7.9µM*
O=C(OCC1OC(OC(=O)c2cc(O)c(O)c(OC(=O)c3cc(O)c(O)c(O)c3)c2)[C@@H](OC(=O)c2cc(O)c(O)c(OC(=O)c3cc(O)c(O)c(O)c3)c2)C(OC(=O)c2cc(O)c(O)c(OC(=O)c3cc(O)c(O)c(O)c3)c2)C1OC(=O)c1cc(O)c(O)c(OC(=O)c2cc(O)c(O)c(O)c2)c1)c1cc(O)c(O)c(OC(=O)c2cc(O)c(O)c(O)c2)c1 (stereo partly drawn)	16µM*	7.9µM*
CCOC(=O)C1CCN(c2ncnc3c2nnn3C)CC1	0%	?
CCOc1ccc(CNC(=O)c2ccc(NC(=O)N3CCCCc4ccccc43)cc2)cc1OC	-2%	0%
CCOC(=O)c1ccc(N=Cc2nc(-c3ccccc3)oc2OC(C)=O)cc1	14µM*	-27%
O=C(CSc1nc(C2CC2)nc2ccccc12)N1c2ccccc2Sc2ccc(C(F)(F)F)cc21	2%	4µM*
COc1ccc2c(c1)c(CC(=O)Nc1c(C)cccc1C)c(C)n2C(=O)c1ccc(Cl)cc1	1%	-12%
O=c1n(Cc2ccc(Cl)cc2)c2ccccc2c2nc(-c3ccccc3)nn12	-1%	-2%
Cc1ccc(N=Nc2c(O)c(S(=O)(=O)O)cc3cc(S(=O)(=O)O)ccc23)c(C)c1	-2%	-9%
CC(=O)Nc1ccc(S(=O)(=O)NCC(=O)OCC(=O)c2cc(C)n(-c3ccc4c(c3)OCO4)c2C)cc1	-4%	?
O=C(Nc1ccc(-c2nc3ccccc3[nH]2)cc1)c1ccccc1NS(=O)(=O)c1ccc(F)cc1	-8%	16µM*
CCOC(=O)CCc1c(C)c2cc3c(c(C)c2oc1=O)OCN(CCc1ccccc1OC)C3	-6%	-14%
CC(/C=N/NC(=S)Nc1cccc(S(=O)(=O)N(C)C)c1)c1ccccc1 (stereo not drawn)	-3%	-28%
COc1ccc(Cl)cc1NC(=O)c1nc(S(C)(=O)=O)ncc1N(Cc1ccc(C)cc1)Cc1ccco1	0%	?
Cc1[nH]c2c(Cl)cccc2c1CCN	5%	5%
Cc1nn(-c2ccccc2)c(N2CCCC2)c1/C=N/Nc1ccc(S(=O)(=O)Nc2ccccc2)cc1[N+](=O)[O-]	5%	?
COc1ccc(Cl)cc1NC(=O)NCCc1c(C)nn(C)c1C	0%	-11%
Clc1cccc(N2CCN(c3c4c(nc5nncn35)CCC4)CC2)c1	7%	11%
SMILES	Cruzain inh Det	Cruzain inh noDet
O=C(CCN1Cc2ccccc2C1)c1ccc2c(c1)OCCO2	-25%	?
O=C(Nc1ccccc1N1CCN(C(=O)c2ccc(Cl)cc2)CC1)c1cc(Br)ccc1Cl	4%	7.9µM*
CCOC(=O)C1CCN(C(=O)Nc2ccc3c(c2)nc(C)n3C)CC1	4%	-3%
COC(=O)c1ccccc1NC(=O)CSc1nc(-c2ccccc2)cc(C(F)(F)F)n1	-8%	-4%
COc1ccc(-c2nc3cnc(N4CCN(C)CC4)nc3n(Cc3cccc(OC)c3)c2=O)cc1	-3%	4%
Cc1ccc(C)c(NC(=O)Cn2cnc3nc4c(cc3c2=O)CCCC4)c1	-1%	0%
O=C(Cc1ccc(Cl)cc1)Nc1ccc(N2CCCC2)cc1	3%	6.3µM*
CCn1c(COc2ccc3c(c2)CCCC3)nnc1SCC(=O)Nc1nccs1	9%	7.9µM*
COC(=O)CN(C#N)c1nc(NC(C)C)nc(OC)n1	22µM*	20µM*
NC(=O)c1ccc(NC(=O)COC(=O)c2c3c(nc4ccccc24)/C(=C\c2cccs2)CCC3)cc1	-2%	?
O=C(COC(=O)C1CC(=O)N(c2nc(-c3ccccc3)cs2)C1)c1ccccc1 (stereo not drawn)	-5%	25µM*
O=C(O)CCCC[C@H]1SC[C@H]2NC(=O)N[C@@H]21	3%	1%
CCCCCC(O)/C=C/C=C\CCCCCCCC(=O)O (stereo not drawn)	-2%	-3%
